The inhibition is the relative decrease from the control value, in per cent.

A number with no mark means an inactive call. For some of these results: Results with a measured potency or affinity are listed apart. Calls of active or inactive are those of the source. Unless noted, no rule for the calls is given here.

Test [1] in a line: antimalarial activity against Dd2 strain (AID 2302;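 active = growth inhibition above 50% at the single 2 µM test dose, taken to imply half-maximal potency below 2 µM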;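 also: 0% = DMSO untreated growth and 100% = chloroquine plus artemisinin killed control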). The conditions noted are these: P. falciparum Dd2 in RBCs, LDH growth readout, 72 h; at 2 µM; active compounds read high.
The target in test [2] is L-lactate dehydrogenase (Plasmodium falciparum (isolate CDC / Honduras)) (UniProt Q27743). As to the kind of experiment: PfLDH activity inhibition – cell lysate, 3D7 strain, counter-screen for P. falciparum growth inhibition project (AID 2304).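 Also: 0% = vehicle and 100% = reference inhibitor.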 The conditions noted are these: P. falciparum 3D7 crude extract, LDH APAD/NBT absorbance; at 2 µM; active compounds read high. (In general: The purpose of a counterscreen is to sort out artefacts and off-target activity.)

Test [3] is described as follows: inhibition of 3D7 malaria parasite growth – strain 3D7 (AID 2306).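 Also: 0% = DMSO wells and 100% = chloroquine plus artemisinin control wells.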 The conditions noted are these: P. falciparum 3D7 erythrocytic growth, LDH absorbance, 72 h; at 2 µM; active compounds read high.
Test [4] deals with Calcium-dependent protein kinase 1 (Plasmodium falciparum (isolate 3D7)) (UniProt P62344). As to the kind of experiment: PfCDPK1 kinase inhibitors, biochemical, TCAMS library (AID 1159585; cut-off not given, nearly all actives have IC50 up to about 0.98 µM;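 also: inhibitors leave more ATP so luminescence rises with inhibition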). The conditions noted are these: recombinant PfCDPK1, Kinase-Glo ATP depletion luminescence. (In general: Kinase-Glo measures the ATP left after a reaction by luminescence.)
For test [5], the target named is Plasmodium falciparum protein kinase 6 (PK6, PF3D7_1337100) (UniProt Q8IDW1). Briefly: PfPK6 kinase inhibitors, biochemical, TCAMS library (AID 1159586). The conditions noted are these: recombinant PfPK6, Kinase-Glo ATP depletion luminescence.
Test [6] has as its target Protein kinase 7 (PK7), Plasmodium falciparum 3D7 (PF3D7_0213400) (UniProt Q7YTF7). As to the kind of experiment: inhibition of Plasmodium PK7 catalytic activity – biochemical, TCAMS antimalarial set, Kinase-Glo luminescence (AID 1159587). The conditions noted are these: recombinant PfPK7, Kinase-Glo ATP depletion luminescence.
Test [7] has as its target Calcium-dependent protein kinase 4 (Plasmodium falciparum (isolate 3D7)) (UniProt Q8IBS5). Briefly: PfCDPK4 kinase inhibitors, biochemical, TCAMS library (AID 1159588; cut-off not given, nearly all actives have IC50 up to about 0.91 µM). The conditions noted are these: recombinant PfCDPK4, Kinase-Glo ATP depletion luminescence.
Test [8] can be described thus: HepG2 cytotoxicity, primary screen, cytotoxicity control for P. falciparum antimalarial project, cell-based, ATP luminescence (AID 2303;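 active = inhibition above 50%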;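 also: 0% = DMSO wells and 100% = digitonin-killed cells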). The conditions noted are these: HepG2 viability, 24-48 h, at 10 µM, active compounds read high.

Sequence of Calcium-dependent protein kinase 1 (Plasmodium falciparum (isolate 3D7)) (P62344 whole entry, looked up): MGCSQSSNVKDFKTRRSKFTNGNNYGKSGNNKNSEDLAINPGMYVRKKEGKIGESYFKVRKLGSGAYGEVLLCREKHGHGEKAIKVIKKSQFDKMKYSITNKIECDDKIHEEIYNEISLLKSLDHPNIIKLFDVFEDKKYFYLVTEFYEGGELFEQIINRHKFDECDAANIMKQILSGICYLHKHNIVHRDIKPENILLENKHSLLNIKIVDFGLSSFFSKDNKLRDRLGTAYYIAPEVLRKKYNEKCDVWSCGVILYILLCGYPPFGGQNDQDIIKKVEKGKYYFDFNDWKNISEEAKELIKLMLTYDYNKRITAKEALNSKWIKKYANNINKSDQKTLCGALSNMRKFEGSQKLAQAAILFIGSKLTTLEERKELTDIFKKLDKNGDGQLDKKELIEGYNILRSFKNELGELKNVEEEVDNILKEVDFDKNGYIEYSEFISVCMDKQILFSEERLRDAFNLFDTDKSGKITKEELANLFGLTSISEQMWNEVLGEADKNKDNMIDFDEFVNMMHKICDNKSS
Sequence of Protein kinase 7 (PK7), Plasmodium falciparum 3D7 (PF3D7_0213400) (Q7YTF7 1-343): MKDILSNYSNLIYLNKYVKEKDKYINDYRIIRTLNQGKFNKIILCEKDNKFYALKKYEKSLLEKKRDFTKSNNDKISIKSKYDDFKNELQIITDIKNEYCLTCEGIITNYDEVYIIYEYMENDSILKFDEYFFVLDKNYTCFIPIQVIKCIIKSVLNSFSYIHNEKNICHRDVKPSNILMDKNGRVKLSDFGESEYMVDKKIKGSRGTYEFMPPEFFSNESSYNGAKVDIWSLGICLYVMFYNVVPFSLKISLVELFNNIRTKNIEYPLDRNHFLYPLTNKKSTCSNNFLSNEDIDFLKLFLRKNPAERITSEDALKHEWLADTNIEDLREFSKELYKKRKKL
Sequence of L-lactate dehydrogenase (Plasmodium falciparum (isolate CDC / Honduras)) (Q27743 whole entry, looked up): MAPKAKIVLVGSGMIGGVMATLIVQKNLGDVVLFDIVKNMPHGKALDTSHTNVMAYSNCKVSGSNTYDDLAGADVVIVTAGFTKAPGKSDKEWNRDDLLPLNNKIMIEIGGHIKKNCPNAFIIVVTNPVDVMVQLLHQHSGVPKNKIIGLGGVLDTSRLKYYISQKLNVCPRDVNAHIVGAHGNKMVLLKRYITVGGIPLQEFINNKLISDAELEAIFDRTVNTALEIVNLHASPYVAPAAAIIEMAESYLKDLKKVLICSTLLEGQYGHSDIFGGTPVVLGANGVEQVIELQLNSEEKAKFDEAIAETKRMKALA
Sequence of Calcium-dependent protein kinase 4 (Plasmodium falciparum (isolate 3D7)) (Q8IBS5 whole entry, looked up): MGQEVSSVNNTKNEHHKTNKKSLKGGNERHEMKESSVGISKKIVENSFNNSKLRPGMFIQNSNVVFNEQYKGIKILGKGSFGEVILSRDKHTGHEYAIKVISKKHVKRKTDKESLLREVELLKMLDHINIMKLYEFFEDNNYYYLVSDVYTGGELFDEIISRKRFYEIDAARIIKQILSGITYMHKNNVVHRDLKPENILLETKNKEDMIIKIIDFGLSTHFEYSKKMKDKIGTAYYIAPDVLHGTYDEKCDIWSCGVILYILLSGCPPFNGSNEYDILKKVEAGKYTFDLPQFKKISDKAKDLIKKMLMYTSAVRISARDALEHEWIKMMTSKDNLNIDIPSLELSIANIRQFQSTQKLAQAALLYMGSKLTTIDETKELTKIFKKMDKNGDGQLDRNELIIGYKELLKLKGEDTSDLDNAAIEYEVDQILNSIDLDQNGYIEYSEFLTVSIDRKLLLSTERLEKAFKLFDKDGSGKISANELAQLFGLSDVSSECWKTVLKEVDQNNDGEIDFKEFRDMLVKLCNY
Sequence of Plasmodium falciparum protein kinase 6 (PK6, PF3D7_1337100) (Q8IDW1 1-305): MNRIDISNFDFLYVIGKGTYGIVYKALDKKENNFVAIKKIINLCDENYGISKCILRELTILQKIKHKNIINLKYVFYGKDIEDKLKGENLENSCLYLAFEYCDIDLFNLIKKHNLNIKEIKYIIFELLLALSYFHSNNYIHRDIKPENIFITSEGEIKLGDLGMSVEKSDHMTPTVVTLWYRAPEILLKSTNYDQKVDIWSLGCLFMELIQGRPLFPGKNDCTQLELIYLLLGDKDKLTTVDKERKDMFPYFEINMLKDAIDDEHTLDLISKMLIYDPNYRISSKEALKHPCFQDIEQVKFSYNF

`Nc1nc(N)c2c(Sc3ccccc3)cccc2n1`: the growth inhibition in test [1] is 0%; in test [3] it was 97% (active). Also, the inhibition in test [2] is -5%. Moreover, the result in test [4], in test [5], in test [6] and in test [7] was inactive.
On to `CCCc1cc(OC)c(CC2c3cc(O)c(Cl)cc3C(c3ccccc3)CN2C)cc1OC` (stereo not drawn), for which the growth inhibition in test [1] and in test [3] was 100% (active) each time. The inhibition in test [2] was 4%. Further, the result in test [4], in test [5], in test [6] and in test [7] was inactive.
Turning to `Cc1ccc(Nc2c3ccccc3nc3ccc(C)cc23)cc1`, the inhibition is 26% in test [8] and -2% in test [2]. Also, the growth inhibition in test [3] is 88% (active). Moreover, the outcome in test [4], in test [5], in test [6] and in test [7] was inactive.
Turning to `Nc1nc(N)c2c(ccc3[nH]c(-c4ccccc4Cl)nc32)n1`, the growth inhibition in test [1] and in test [3] was 101% (active) throughout. Moreover, in test [2], the inhibition is -1%. Moreover, the outcome in test [4], in test [5], in test [6] and in test [7] was inactive.
For `C=CCOc1cc(Cc2cnc(N)nc2N)cc(OC)c1OC`, the inhibition in test [8] is -14%; in test [2], 2%. Moreover, the growth inhibition in test [3] is 81% (active). In addition, the result in test [4], in test [5], in test [6] and in test [7] was inactive.
Take `COc1cc2ncnc(Nc3ccc(OC(F)(F)c4ccccc4)cc3)c2cc1OC`: the figures for the inhibition in test [8] and in test [2] were 14% and 2%, respectively. Also, the growth inhibition in test [3] is 91% (active). The result in test [4], in test [5], in test [6] and in test [7] was inactive.
In the case of `O=[N+]([O-])c1ccc(-n2nc(-c3cccnc3)n(Cc3ccco3)c2=S)c(Cl)c1`, the values for the inhibition in test [8] and in test [2] were 13% and -1%, respectively. Moreover, the growth inhibition in test [3] is 95% (active). In addition, the result in test [4], in test [5], in test [6] and in test [7] was inactive.
In the case of `CC(=O)Oc1c(Cl)c(C)nc(C)c1-c1ccc(Oc2ccc(Cl)cc2)cc1`, the growth inhibition was 96% (active) in test [1] and 98% (active) in test [3]. In addition, the inhibition in test [2] is 0%. For the same compound, the outcome in test [4], in test [5], in test [6] and in test [7] was inactive.
For `Cc1[nH]c(C)c(-c2ccc(-c3ccc(F)cc3)cc2)c(=O)c1Cl`, the growth inhibition in test [1] and in test [3] was 96% (active) each time. For the same compound, the inhibition in test [2] was -2%. The outcome in test [4], in test [5], in test [6] and in test [7] was inactive.
With `CCCN1CCN(CCNc2c3ccccc3nc3ccccc23)CC1`, the figures for the inhibition in test [8] and in test [2] were 13% and 3%, respectively. Moreover, in test [3], the growth inhibition is 88% (active). Moreover, the result in test [4], in test [5], in test [6] and in test [7] was inactive.
In the case of `Nc1[nH]c2ccccc2c(=O)c1-c1nc2ccccc2s1`, the inhibition was 16% in test [8] and -6% in test [2]. In test [3], the growth inhibition is 97% (active). For the same compound, the outcome in test [4], in test [5], in test [6] and in test [7] was inactive.
Turning to `CC(C)Cc1csc(NC(=O)C=Cc2ccco2)c1C(=O)O`, the inhibition in test [8] is 4%; in test [2], -2%. In addition, the growth inhibition in test [3] was 82% (active). For the same compound, the outcome in test [4], in test [5], in test [6] and in test [7] was inactive.
Consider `COc1cc(OC)cc(C(=O)Nc2nc(-c3ccc(NC(=O)c4ccccc4)cc3)cs2)c1`, for which the figures for the inhibition in test [8] and in test [2] were 16% and -1%, respectively. In addition, in test [3], the growth inhibition was 88% (active). Further, the outcome in test [4], in test [5], in test [6] and in test [7] was inactive.
With `Clc1ccc(CNCCCCCCCNCc2ccc(Cl)c(Cl)c2)cc1Cl`, the growth inhibition was 49% in test [1] and 99% (active) in test [3]. In test [2], the inhibition was -7%. Moreover, the result in test [4], in test [5], in test [6] and in test [7] was inactive.
With `Oc1ccc(CNCC2CCN(CC3CCCCC3)CC2)cc1`, the inhibition was 9% in test [8] and -1% in test [2]. For the same compound, the growth inhibition in test [3] was 82% (active). Also, the result in test [4], in test [5], in test [6] and in test [7] was inactive.
With `Cc1nc2ccc(S(=O)(=O)Nc3ccc(C(=O)N[C@@H](CCC(=O)O)C(=O)O)cc3)cc2c(=O)[nH]1`, the growth inhibition in test [1] was 2%; in test [3], 94% (active). For the same compound, in test [2], the inhibition is 7%. Besides, the outcome in test [4], in test [5], in test [6] and in test [7] was inactive.
In the case of `CCOc1cc2ncnc(Nc3ccc(OCc4ccccc4OC)c(OC)c3)c2cc1OCC`, the values for the growth inhibition in test [1] and in test [3] were 52% (active) and 97% (active), respectively. Also, in test [2], the inhibition is -5%. The outcome in test [4], in test [5], in test [6] and in test [7] was inactive.
In the case of `COc1ccc2c(c1)C(C)(CCCN(C)C)C(=O)N2C` (stereo not drawn), the inhibition in test [8] was 8%; in test [2], -3%. Further, the growth inhibition in test [3] was 93% (active). Moreover, the outcome in test [4], in test [5], in test [6] and in test [7] was inactive.
In the case of `Cc1ccc(-n2c(C)cc(C(=O)CN3C(=O)NC(Cc4ccccc4)C3=O)c2C)cc1` (stereo not drawn), the inhibition is -11% in test [8] and 3% in test [2]. Further, the growth inhibition in test [3] was 82% (active). Further, the outcome in test [4], in test [5], in test [6] and in test [7] was inactive.

These data come from PubChem BioAssay.
